In PubChem BioAssay:
Unmarked numbers belong to inactive results. The rule behind the calls is not given here. Non-standard residues stand in square brackets, D forms with d. Residues, ends and D or L forms follow the SMILES beside them. Groups on a side chain read outwards from the residue. *: point of attachment. X2 = CCC(C)C(N)C1=NC(C(=O)*)CS1; Orn = NCCC[CH](N)C(=O)O

System: Aerobactin synthetase IucA (Klebsiella pneumoniae hvKP1)
Test: IucA enzyme inhibition, primary screen, biochemical, Spectrum library (AID 1346200);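 note: 100% = wells without compound and 0% = wells lacking enzyme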
Conditions: malachite green pyrophosphate, A620, at 8 µM, hits give low values

Going from `CCCCCCCCCCCCC[N+](C)(C)Cc1ccccc1` to `CCOC(=O)[C@H](CCc1ccccc1)N[C@H]1CCc2ccccc2N(CC(=O)O)C1=O`, the activity remaining rises from 104% to 123%.

Going from `CC1(C)C2CC[C@]3(C)C(C(=O)C=C4[C@@H]5C[C@@](C)(C(=O)O)CC[C@]5(C)CC[C@]43C)[C@@]2(C)CC[C@@H]1OC(=O)CCC(=O)O` (stereo partly drawn) to `CC(=O)OC1CCC2(C)C(=CC=C3C2CCC2(C)C3CCC2C(C)/C=C/C(C)C(C)C)C1(C)C` (stereo not drawn), the activity remaining rises from 120% to 125%.

Compared with `COc1cc2c(cc1-c1coc3c4c(c(OC)cc3c1=O)OC(C)(C)C=C4)OCO2`, `COc1cc([C@H]2Oc3cc([C@H]4Oc5cc(O)cc(O)c5C(=O)[C@@H]4O)ccc3O[C@@H]2CO)ccc1O` is higher in activity remaining: 110% for the first, 122% for the second.

Going from `O=C(Oc1cc(OC(=O)c2ccccc2)c2c(c1)O[C@H](c1ccc(OC(=O)c3ccccc3)c(OC(=O)c3ccccc3)c1)[C@@H](OC(=O)c1ccccc1)C2)c1ccccc1` to `CC(C)CC1NC(=O)C(CCCN)NC(=O)C(C(C)C)NC(=O)C(Cc2ccc(O)cc2)NC(=O)C(CCC(=O)O)NC(=O)C(CC(=O)O)NC(=O)C(Cc2ccccc2)NC(=O)C(Cc2ccccc2)NC(=O)C2CCCN2C(=O)C(Cc2ccccc2)NC1=O` (stereo not drawn) (cyclo(DEYV[Orn]LFPFF); configuration not given here), the activity remaining rises from 106% to 113%.

Going from `O=c1c(O)c(-c2ccc(O)cc2)oc2ccccc12` to `O=C(/C=C/c1ccc(O)cc1)c1ccccc1O`, the activity remaining rises from 104% to 109%.

Going from `O=C1CC[C@]23/C=C/C(=O)NCCCCNCCCNC(=O)/C=C/c4ccc(c2c4)O[C@@H]3C1` to `Oc1ccc([C@H]2Oc3cc(O)cc(O)c3C[C@H]2O)cc1`, the activity remaining falls from 117% to 113%.

Going from `CC(C(=O)O)c1ccc2c(c1)[nH]c1ccc(Cl)cc12` (stereo not drawn) to `COc1ccc2cc([C@H](C)CO)ccc2c1`, the activity remaining rises from 109% to 118%.

First: CC(C)NCC(O)c1ccc2ccccc2c1 (stereo not drawn)
Second: COCCc1ccc(OCC(O)CNC(C)C)cc1 (stereo not drawn)
The activity remaining of the first is lower: 102% for the first, 113% for the second.

Going from `CN(C)CCOC(c1ccccc1)c1ccccc1` (tested in a mixture with another compound) to `O=C(Nc1ccccc1)Nc1ccccc1`, the activity remaining falls from 117% to 103%.

First: O=C(Cc1cccs1)NC1C(=O)N2C(C(=O)[O-])=C(C[n+]3ccccc3)CSC12 (stereo not drawn)
Second: CC1(C)S[C@@H]2C(N3C(=O)[C@@H](c4ccccc4)NC3(C)C)C(=O)N2[C@H]1C(=O)O (stereo partly drawn)
The activity remaining of the first is higher: 109% for the first, 108% for the second.

Compared with `C=C[C@@](C)(O)CCC1C(=C)CCC2[C@@](C)(CO)CCC[C@]12C` (stereo partly drawn), `CC(CCC(=O)O)[C@H]1CCC2C3CC[C@@H]4C[C@H](O)CC[C@]4(C)C3CC[C@@]21C` (stereo partly drawn) is lower in activity remaining: 117% for the first, 91.8% for the second.

Going from `Cc1cc(O)c(C=O)c2c1C(=O)Oc1c(C)c(O)c3c(c1O2)C(O)OC3=O` (stereo not drawn) to `N[C@@H](Cc1cc(I)c(Oc2cc(I)c(O)c(I)c2)c(I)c1)C(=O)O`, the activity remaining rises from 113% to 117%.

Compared with `CCC(C)C(N)C1=NC(C(=O)NC(CC(C)C)C(=O)NC(CCC(=O)O)C(=O)NC(C(=O)NCCCCC2NC(=O)C(CC(N)=O)NC(=O)C(CC(=O)O)NC(=O)C(Cc3cnc[nH]3)NC(=O)C(Cc3ccccc3)NC(=O)C(C(C)CC)NC(=O)C(CCCN)NC2=O)C(C)CC)CS1` (stereo not drawn) (cyclo(DNK([Ile-Glu-Leu-X2])[Orn]IFH); configuration not given here), `COC(=O)Nc1nc2ccc(C(=O)c3ccccc3)cc2[nH]1` is lower in activity remaining: 123% for the first, 104% for the second.

Compared with `CC(=O)Nc1ccc(OC(=O)c2ccccc2O)cc1`, `CCCC(=O)Nc1ccc(OCC(O)CNC(C)C)c(C(C)=O)c1` (stereo not drawn) is higher in activity remaining: 101% for the first, 120% for the second.

Compared with `OCCN1C[C@@H](O)[C@@H](O)C(O)C1CO` (stereo partly drawn), `CC1C/C=C/C=C/C=C/C=C/C(O[C@@H]2O[C@H](C)[C@@H](O)[C@H](N)[C@@H]2O)CC2OC(O)(CC(O)CC3OC3/C=C/C(=O)O1)CC(O)C2C(=O)O` (stereo partly drawn) is higher in activity remaining: 114% for the first, 118% for the second.

Going from `C#C[C@]1(OC(C)=O)CCC2C3CCC4=CC(=O)CC[C@@H]4C3CC[C@@]21C` (stereo partly drawn) to `CCC(=O)NCC[C@@H]1CCc2ccc3c(c21)CCO3`, the activity remaining rises from 93% to 120%.

For `NC(C(=O)O)C(O)C(=O)O` (stereo not drawn), the activity remaining was 97.5%.
